In PMC5349851, “Combinatorial bZIP dimers display complex DNA-binding specificity landscapes”:

Assays:
Experiment in all cases: SELEX-seq (CSI, HT-SELEX, round 3); SELEX-seq: 1x PBS (10 mM phosphate, 137 mM NaCl, 2.7 mM KCl) pH 7.6, 2.5 mM DTT, 50 ng/ul poly dI-dC, 0.1% BSA, 50 nM biotinylated bZIP (1:3 with partner for heterodimers), 100 nM library, room temperature, 1 h, 3 rounds; high values mean tight binding
Conditions in all cases: protein: recombinant;recombinant; copies: 1;1; dsDNA, one strand shown
ATF3;CEBPG = target: T1, ATF3;CEBPG (Homo sapiens;Homo sapiens, UniProt P18847;P53567 77-150;52-130, |)
T1 sequence 1: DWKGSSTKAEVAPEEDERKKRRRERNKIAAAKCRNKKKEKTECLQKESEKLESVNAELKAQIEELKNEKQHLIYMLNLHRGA
T1 sequence 2: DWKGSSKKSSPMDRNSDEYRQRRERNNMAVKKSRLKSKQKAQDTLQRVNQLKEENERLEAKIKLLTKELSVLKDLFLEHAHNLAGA

ATF3;CEBPA = ATF3;CEBPA (Homo sapiens;Homo sapiens, UniProt P18847;P49715 77-150;273-345, |)
JUN;CEBPG = JUN;CEBPG (Homo sapiens;Homo sapiens, UniProt P05412;P53567 243-316;52-130, |)
JUN;CEBPA = JUN;CEBPA (Homo sapiens;Homo sapiens, UniProt P05412;P49715 243-316;273-345, |)
JUN;CEBPA, sequence (P05412 other isoform, or with tags, fused parts or gaps |, chain 1 of 2): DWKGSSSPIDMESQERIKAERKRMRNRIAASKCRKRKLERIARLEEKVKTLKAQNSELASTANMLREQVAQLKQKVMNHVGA
JUN;CEBPA, sequence (P49715 other isoform, or with tags, fused parts or gaps |, chain 2 of 2): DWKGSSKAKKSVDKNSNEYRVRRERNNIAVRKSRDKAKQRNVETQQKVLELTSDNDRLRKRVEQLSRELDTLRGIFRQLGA

BATF3;CEBPG = target: T2, BATF3;CEBPG (Homo sapiens;Homo sapiens, UniProt Q9NR55;P53567 26-99;52-130, |)
T2 sequence 1: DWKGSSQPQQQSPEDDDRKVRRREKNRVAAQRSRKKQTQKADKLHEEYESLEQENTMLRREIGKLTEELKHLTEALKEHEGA
T2 sequence 2: T1 sequence 2

BATF3;CEBPA = BATF3;CEBPA (Homo sapiens;Homo sapiens, UniProt Q9NR55;P49715 26-99;273-345, |)
BATF3;CEBPA, sequence (P49715 other isoform, or with tags, fused parts or gaps |): as the sequence (P49715 other isoform, or with tags, fused parts or gaps |, chain 2 of 2) above

ATF3;ATF3 = target: T3, ATF3;ATF3 (Homo sapiens;Homo sapiens, UniProt P18847;P18847 77-150;77-150, |)
T3 sequence 1: T1 sequence 1
T3 sequence 2: T1 sequence 1

JUNB;CEBPA = JUNB;CEBPA (Homo sapiens;Homo sapiens, UniProt P17275;P49715 259-332;273-345, |)
JUNB;CEBPA, sequence (P17275 other isoform, or with tags, fused parts or gaps |, chain 1 of 2): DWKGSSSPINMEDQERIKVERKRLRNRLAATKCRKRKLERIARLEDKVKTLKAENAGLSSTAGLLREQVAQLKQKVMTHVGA
JUNB;CEBPA, sequence (P49715 other isoform, or with tags, fused parts or gaps |, chain 2 of 2): as the sequence (P49715 other isoform, or with tags, fused parts or gaps |, chain 2 of 2) above

BATF;CEBPG = target: T4, BATF;CEBPG (Homo sapiens;Homo sapiens, UniProt Q16520;P53567 17-90;52-130, |)
T4 sequence 1: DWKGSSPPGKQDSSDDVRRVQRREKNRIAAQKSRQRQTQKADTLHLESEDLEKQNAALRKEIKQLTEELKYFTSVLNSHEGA
T4 sequence 2: T1 sequence 2

FOSL1;CEBPG = target: T5, FOSL1;CEBPG (Homo sapiens;Homo sapiens, UniProt P15407;P53567 96-169;52-130, |)
T5 sequence 1: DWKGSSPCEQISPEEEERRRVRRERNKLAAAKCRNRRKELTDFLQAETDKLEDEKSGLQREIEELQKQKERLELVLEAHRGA
T5 sequence 2: T1 sequence 2

Row | Sequence | binding signal (ATF3;CEBPG) | binding signal (ATF3;CEBPA) | binding signal (JUN;CEBPG) | binding signal (JUN;CEBPA) | binding signal (BATF3;CEBPG) | binding signal (BATF3;CEBPA) | binding signal (ATF3;ATF3) | binding signal (JUNB;CEBPA) | binding signal (BATF;CEBPG) | binding signal (FOSL1;CEBPG)
1 | ATGACGTAAT | 0.53 relative CSI intensity (max = 1) | 0.606 relative CSI intensity (max = 1) | 0.246 relative CSI intensity (max = 1) | 0.286 relative CSI intensity (max = 1) | 0.306 relative CSI intensity (max = 1) | 0.226 relative CSI intensity (max = 1) | 0.196 relative CSI intensity (max = 1) | 0.144 relative CSI intensity (max = 1) | 0.22 relative CSI intensity (max = 1) | 0.318 relative CSI intensity (max = 1)
2 | ATGACGTCAT | 0.268 relative CSI intensity (max = 1) | 1 relative CSI intensity (max = 1) | 0.705 relative CSI intensity (max = 1) | 1 relative CSI intensity (max = 1) | 0.108 relative CSI intensity (max = 1) | 0.0986 relative CSI intensity (max = 1) | 1 relative CSI intensity (max = 1) | 0.0515 relative CSI intensity (max = 1) | 0.12 relative CSI intensity (max = 1) | 0.43 relative CSI intensity (max = 1)
3 | ATGACGCAAT | 1 relative CSI intensity (max = 1) | 0.754 relative CSI intensity (max = 1) | 1 relative CSI intensity (max = 1) | 0.7 relative CSI intensity (max = 1) | 0.954 relative CSI intensity (max = 1) | 0.595 relative CSI intensity (max = 1) | 0.0322 relative CSI intensity (max = 1) | 1 relative CSI intensity (max = 1) | 0.678 relative CSI intensity (max = 1) | 1 relative CSI intensity (max = 1)
4 | ATGACGGAAT | 0.0128 relative CSI intensity (max = 1) | 0.105 relative CSI intensity (max = 1) | 0.0184 relative CSI intensity (max = 1) | 0.00425 relative CSI intensity (max = 1) | 0.00179 relative CSI intensity (max = 1) |  | 0.00639 relative CSI intensity (max = 1) | 0.00413 relative CSI intensity (max = 1) | 0.00661 relative CSI intensity (max = 1) | 
5 | ATGATGCAAT | 0.538 relative CSI intensity (max = 1) | 0.655 relative CSI intensity (max = 1) | 0.445 relative CSI intensity (max = 1) | 0.679 relative CSI intensity (max = 1) | 0.78 relative CSI intensity (max = 1) | 0.725 relative CSI intensity (max = 1) | 0.00513 relative CSI intensity (max = 1) | 0.927 relative CSI intensity (max = 1) | 0.553 relative CSI intensity (max = 1) | 0.498 relative CSI intensity (max = 1)
6 | CCTGACGTCA | 0.0196 relative CSI intensity (max = 1) | 0.18 relative CSI intensity (max = 1) |  | 0.00973 relative CSI intensity (max = 1) | 0.00277 relative CSI intensity (max = 1) | 0.00253 relative CSI intensity (max = 1) | 0.0945 relative CSI intensity (max = 1) | 0.00467 relative CSI intensity (max = 1) | 0.0162 relative CSI intensity (max = 1) | 
